In the library only some 2.3% were active in any assay of this set; here they are far more common.
H9c2 TAG inh = reduces triacylglycerol accumulation in H9c2 cells | Nile Red lipid (TAG) fluorescence; cells loaded with 200 µM oleic acid | hit rate 0.66% among 230,000 | AID 651582 | inhibition, % at 12.5 µM;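 active means pattern-corrected inhibition of lipid staining of at least 50% with the nuclear-stain viability signal not falling by more than 50%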;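 further: 0% = DMSO wells and 100% = triacsin C control wells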
697 NFkB inh = lowers PMA/ionomycin-induced NF-kB signal in 697 B cells. inhibition, % at 4 µM. hit rate 0.33% among 330,000. 697 B-cell NF-kB luciferase reporter, 16 h. AID 435022; in the data active means inhibition above about 35%
Jurkat NFkB inh = lowers PMA/ionomycin-induced NF-kB signal in Jurkat cells; PMA/ionomycin-induced NF-kB luciferase reporter, luminescence; inhibition, % at 4 µM; hit rate 0.53% among 330,000; AID 435003; in the data active means inhibition above about 50%
aSyn 5UTR inh = 5' untranslated region of α-synuclein, MLPCN primary screen; alpha-synuclein 5'UTR reporter, inhibitor activity; inhibition, % (tested at 7.5 µM); hit rate 0.82% among 300,000; AID 1813; in the data active means inhibition above about 60%; inconclusive means no clear call, values can overlap the other calls;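 further: H4 neuroglioblastoma cells stably carrying SNCA 5'UTR luciferase fusion; 0% = DMSO wells and 100% = positive control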
Shn3 inh set2 = Schnurri-3 reporter inhibition in Clone20 osteoblasts; inhibition, % at 12.5 µM; Clone20 osteoblast Shn3 3'UTR firefly luciferase, 24 h; hit rate 0.52% among 360,000;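 active means mean inhibition of at least 75% with every replicate also reaching 75%; inconclusive means mean inhibition at least 75% but some replicate below; inactive means mean inhibition below 75%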;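 further: 0% = median of neutral control wells and 100% = pilot-screen positive control compound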
Gli-Sufu antag = blocks Gli-Sufu signaling in a luciferase reporter; Sufu-KO-LIGHT fibroblasts, Gli luciferase reporter luminescence; inhibition, % at 5 µM; hit rate 0.74% among 340,000;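 active means inhibition above about 55%, limit read from the data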;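 further: 0% = DMSO-treated cells and 100% = wells with medium but no cells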
Active calls of the source: *; ? = inconclusive; . = no result shown.

SMILES	H9c2 TAG inh	697 NFkB inh	Jurkat NFkB inh	aSyn 5UTR inh	Shn3 inh set2	Gli-Sufu antag
COc1ccc([C@H]2CC(=O)C=C(c3ccc4c(c3)OCO4)C2)cc1OC	2	-9	-13	.	86*	1
CCc1ccc(/C=C/C(=O)c2cc(Br)ccc(=O)c2O)cc1	.	-22	6	72*	14	3
COC(=O)c1ccccc1NC(=O)C12CC3CC(C1)CC(n1cnc(Cl)n1)(C3)C2	20	-9	1	-7	22	14
O=[N+]([O-])/C=C/c1cn(Cc2ccc(Cl)cc2)c2ccccc12	.	-2	5	65*	89*	-7
C/C(=N\NC(=O)C(C)n1nc(C)c([N+](=O)[O-])c1C)c1ccccc1O (stereo not drawn)	.	-4	17	78*	57	9
COc1cc(SC)ccc1C(=O)Nc1ccc2c(c1)OCO2	-10	.	.	-69	-112	-76
Cc1ccc(C)c(-c2nc3cc(N)ccc3o2)c1	-3	-31	-58	63*	20	12
O=[N+]([O-])c1cc(CN2CCN(c3cccc(C(F)(F)F)c3)CC2)c2cccnc2c1O	.	-30	21	71*	.	28
CC(C)COC(=O)/C(C#N)=C/c1cn(Cc2ccccc2)c2ccccc12	2	.	.	80*	-20	-1
COc1cccc(-c2cc(NC=O)c3ncc(-c4ccc(OC)c(OC)c4)n3c2)c1	-1	.	.	.	14	.
C=CCc1cccc(/C=N/NC(=O)CNc2ccccc2)c1O	.	11	-1	74*	49	-1
CCOC(=O)CNC(c1ccccc1)c1cc(Br)ccc1NC(C)=O (stereo not drawn)	-10	4	8	-24	19	22
N#C/C(=C/c1ccc(-c2cccc([N+](=O)[O-])c2)o1)C(=O)Nc1nc(-c2cccs2)cs1	9	.	.	.	6	-5
COc1ccc(/C=N/NC(=O)c2cc3c(OC)ccc(OC)c3[nH]2)cc1O	.	-7	31	68*	40	23
C=C[C@]1(C)C=C2C(=O)[C@@]3(O)OC(=O)[C@@]4(CCCC(C)(C)[C@H]34)[C@@]2(O)CC1	.	.	.	.	95*	.
Nc1cccc2c1nnn2C1OC(CO)C(O)C(O)C1O (stereo not drawn)	13	6	3	-3	-1	.
Clc1ccccc1N1CCN(Cc2c[nH]c3ccccc23)CC1	4	-18	-13	64*	27	11
Nc1nc(N)c2cc(S(=O)(=O)c3ccc4ccccc4c3)ccc2n1	-14	.	.	.	85*	.
CN(c1ccccc1)c1ccc(/C=C/[N+](=O)[O-])cc1	.	.	.	-19	94*	-1
Cc1ccc(C(=O)c2ccc(O)cc2)cc1C	-6	-19	-11	.	-40	-25
COc1ccc(NS(=O)(=O)c2cc([N+](=O)[O-])ccc2N/N=C/c2c(C)[nH]c3ccccc23)cc1	-47	.	.	.	20	1
CSC1=C(C#N)C(c2ccc(Cl)cc2)C2=C(CC(C)(C)CC2=O)N1 (stereo not drawn)	.	10	22	71*	43	14
O=C(Cc1ccc([N+](=O)[O-])cc1)N/N=C/c1ccc([N+](=O)[O-])o1	-4	8	-5	89*	1	6
CN(CC(=O)Nc1ccc(F)cc1)CC(=O)N1CCc2ccccc21	-5	18	-14	.	-11	-1
Cc1ccccc1NC(=O)CSc1nc2ccccc2c(=O)n1C	-8	-31	14	-4	87*	35
SMILES	H9c2 TAG inh	697 NFkB inh	Jurkat NFkB inh	aSyn 5UTR inh	Shn3 inh set2	Gli-Sufu antag
COc1cccc(/C=N/NC(=O)CNC(=O)/C=C\c2ccccc2)c1O	.	-14	6	11	90*	7
COc1ccc(NC(=O)c2ccccn2)cc1OC	.	-28	-32	-88	-33	-56
O=C(O)CCC1(CCC(=O)O)c2ccccc2-c2ccccc21	.	-6	-11	-5	8	5
O=C1CN(C(=O)c2ccccc2)C(c2ccccc2)c2cc(F)ccc2N1 (stereo not drawn)	.	10	-22	6	2	2
CCOc1cc(/C=C2\C(=O)ON=C2C)ccc1OCc1ccccc1	-14	20	-8	-17	91*	-10
CCC(C)C(=O)Nc1ccc(S(=O)(=O)N2CCCC2)cc1 (stereo not drawn)	.	6	-5	-4	9	-45
CCCCC[C@H]1CN(Cc2ccc(OC)cc2)C(=O)[C@@H]1CC(=O)NCc1ccccc1	17	-19	12	1	89*	-5
